Measured values published in the supplement of paper PMC13380429.
Structures can show the parent of a compound that is named as a salt.

Tested on: Vero E6 infected with SARS-CoV-2
Assay: inhibition of SARS-CoV-2 cytopathic effect; higher = more antiviral protection, active = above 15
Conditions: 48 h

Measured: inhibition of SARS-CoV-2 cytopathic effect

Nc1ccn([C@H]2C[C@H](O)[C@@H](CO)O2)c(=O)n1 [torcitabine]
inactive: 1 nM -1.42% | 8.33 nM -0.61% | 100 nM 0.39% | 833.33 nM -0.39% | 10000 nM 1.92%

Cn1cc(C2=C(c3cn(C4CCN(Cc5ccccn5)CC4)c4ccccc34)C(=O)NC2=O)c2ccccc21 [enzastaurin]
inactive: 1 nM 0.18% | 8.33 nM 1.89% | 100 nM 1.4% | 833.33 nM 1.31% | 10000 nM 3.94%

CCCCC(=O)O[C@]1(C(=O)CO)[C@@H](C)C[C@H]2[C@@H]3CCC4=CC(=O)C=C[C@]4(C)[C@@]3(F)[C@@H](O)C[C@@]21C
inactive: 1 nM -3% | 8.33 nM -2.7% | 100 nM -2.96% | 833.33 nM -2.78% | 10000 nM -4.48%

COc1ccc2nc3c(c(N)c2c1)CCCC3 [7-methoxytacrine]
inactive: 1 nM 0.9% | 8.33 nM 2.7% | 100 nM 0.06% | 833.33 nM 4.86% | 10000 nM 4.52%

CCNC(=O)CC[C@H](N)C(=O)O [L-theanine]
inactive: 1 nM -2.94% | 8.33 nM -3.55% | 100 nM -3.29% | 833.33 nM -0.63% | 10000 nM -0.81%

CC[C@@]1(O)C(=O)OCc2c1cc1n(c2=O)Cc2cc3c(CN(C)C)c(O)ccc3nc2-1 [topotecan]
inactive: 1 nM 0.54% | 8.33 nM 1.66% | 100 nM -1.53% | 833.33 nM -6.88% | 10000 nM -15.3%

O=C(O)Cc1ccccc1Nc1c(Cl)cccc1Cl [diclofenac]
inactive: 1 nM 1.25% | 8.33 nM 0.03% | 100 nM 0.38% | 833.33 nM -0.74% | 10000 nM 0.2%

CC1(C)O[C@@H]2C[C@H]3[C@@H]4CCC5=CC(=O)C=C[C@]5(C)[C@@]4(F)[C@@H](O)C[C@]3(C)[C@]2(C(=O)CO)O1
inactive: 1 nM 0.1% | 8.33 nM -0.04% | 100 nM 1.38% | 833.33 nM 1.4% | 10000 nM -0.1%

Oc1cc(O)c(Cl)cn1 [gimeracil]
inactive: 1 nM -0.94% | 8.33 nM 0.32% | 100 nM -0.13% | 833.33 nM -0.16% | 10000 nM 1.36%

N=c1ccn2c(n1)O[C@H]1[C@H](O)[C@@H](CO)O[C@H]12 [Cyclocytidine HCl]
inactive: 1 nM 1.24% | 8.33 nM 1% | 100 nM 0% | 833.33 nM -0.83% | 10000 nM -4.27%

Cc1noc(NS(=O)(=O)c2ccc(N)cc2)c1C [sulfafurazole]
inactive: 1 nM -0.27% | 8.33 nM -1.19% | 100 nM 0.89% | 833.33 nM -1.49% | 10000 nM 0.12%

CCOC(=O)[C@@](C)(N)Cc1ccc(O)c(O)c1 [methyldopate]
inactive: 1 nM 6.97% | 8.33 nM 1.54% | 100 nM -0.9% | 833.33 nM 1.46% | 10000 nM 2.33%

CCCN(C/C=C/I)C1CCc2cccc(O)c2C1 (stereo not given) [8-hydroxy-PIPAT]
inactive: 1 nM 3.48% | 8.33 nM 1.88% | 100 nM 3.63% | 833.33 nM 3.07% | 10000 nM -2.66%

NCCCNCCSP(=O)(O)O [amifostine]
inactive: 1 nM 5.31% | 8.33 nM 3.29% | 100 nM 4.42% | 833.33 nM 1.87% | 10000 nM 3.86%

CC1(C)O[C@@H]2C[C@H]3[C@@H]4C[C@H](F)C5=CC(=O)C=C[C@]5(C)[C@H]4[C@@H](O)C[C@]3(C)[C@]2(C(=O)CO)O1 [flunisolide]
inactive: 1 nM -0.25% | 8.33 nM 0.14% | 100 nM -1.38% | 833.33 nM -0.29% | 10000 nM -0.97%

CC(=O)N(CC(O)CO)c1c(I)c(C(=O)NCC(O)CO)c(I)c(C(=O)NCC(O)CO)c1I (stereo not given) [iohexol]
inactive: 1 nM -1.99% | 8.33 nM -0.81% | 100 nM -1.68% | 833.33 nM -0.74% | 10000 nM 2.67%

CCOC(=O)[C@@H](N)Cc1ccc(-c2cc(O[C@H](c3ccc(Cl)cc3-n3ccc(C)n3)C(F)(F)F)nc(N)n2)cc1 [telotristat-ethyl]
inactive: 1 nM -0.32% | 8.33 nM 2.88% | 100 nM -1.08% | 833.33 nM 4.77% | 10000 nM 2.26%

O=C(CN1CCNCC1)NC1CCCCC1 [esaprazole]
inactive: 1 nM -1.96% | 8.33 nM -1.47% | 100 nM -0.45% | 833.33 nM -0.95% | 10000 nM -1.46%
